Source: the supplement of paper PMC12645437, “Orthogonal IMiD-Degron Pairs Induce Selective Protein Degradation in Cells” (ACS Chemical Biology, 2025)
In all, about 8,300 sequences were measured (“log2 fold change of degron read counts, EGFP-low vs EGFP+ sorted cells (limma voom), compound-induced degradation”: median about -1.1, highest 2% from about 3.2 on). For the sample, the highest values were picked, then their nearest neighbours and some sequences at random.

T1: CRBN, Q96SW2
T1 chain: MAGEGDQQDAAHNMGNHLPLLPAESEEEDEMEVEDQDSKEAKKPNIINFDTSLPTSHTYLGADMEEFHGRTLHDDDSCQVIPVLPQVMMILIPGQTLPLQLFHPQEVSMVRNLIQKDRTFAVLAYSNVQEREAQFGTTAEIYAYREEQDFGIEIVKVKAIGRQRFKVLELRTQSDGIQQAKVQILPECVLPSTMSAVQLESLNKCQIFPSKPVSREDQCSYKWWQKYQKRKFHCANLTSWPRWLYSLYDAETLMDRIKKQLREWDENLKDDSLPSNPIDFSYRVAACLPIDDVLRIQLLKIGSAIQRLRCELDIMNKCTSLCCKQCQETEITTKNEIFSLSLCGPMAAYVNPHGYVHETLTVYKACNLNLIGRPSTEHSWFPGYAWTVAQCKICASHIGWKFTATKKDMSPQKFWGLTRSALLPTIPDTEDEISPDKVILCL


Target: T1, CRBN, Q96SW2
Assay: log2 fold change of degron read counts, EGFP-low vs EGFP+ sorted cells (limma voom), compound-induced degradation; higher = more compound-induced degradation of the degron-EGFP fusion; degrons are variants of IKZF1/3 zinc finger 2; compound dose not given here
Settings: Jurkat, 18 h
[1] = compound: compound 19 (5-tert-butyl-thalidomide)
[2] = compound: compound 22 (5-morpholino-thalidomide)
[3] = compound: compound 33 (diphenyl IMiD analogue)
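Also: pooled lentiviral library of zinc finger degron-EGFP fusions in mCherry-positive Jurkat cells, FACS-sorted after compound exposure, with degron abundance counted by next-generation sequencing.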

| Sequence | log2 fold change of degron read counts [1] | log2 fold change of degron read counts [2] | log2 fold change of degron read counts [3] | log2 fold change of degron read counts (compound: thalidomide) |
| --- | --- | --- | --- | --- |
| FCCNQCGRTFTQKGNLLRHIKL [46F_47C_49N_50Q_52G_53R_54T_55F_67L_, Q9UKT9] | -2.96 | -2.98 | -2.8 | -2.49 |
| FKCNQCGRHFTQKGNLLRHIKL [46F_47K_49N_50Q_52G_53R_54H_55F_67L_, Q9UKT9] | -2.42 | -3.25 | -2.92 | -2.39 |
| FICEICGAFFTQKGNLLRHIKL [46F_47I_49E_50I_52G_53A_54F_55F_67L_, Q9UKT9] | -1.14 | 0.177 | 1.46 | 0.874 |
| FECSVCGHCFTQKGNLLRHIKL [46F_47E_49S_50V_52G_53H_54C_55F_67L_, Q9UKT9] | -2.85 | -3.1 | -2.83 | -3.04 |
| FCCNVCGAVFTQKGNLLRHIKL [46F_47C_49N_50V_52G_53A_54V_55F_67L_, Q9UKT9] | -1.07 | -0.182 | 1.49 | -0.139 |
| FVCNQCGHYFTQKGNLLRHIKL [46F_47V_49N_50Q_52G_53H_54Y_55F_67L_, Q9UKT9] | -3.08 | -3.34 | -2.73 | -2.44 |
| FFCNQCGHDFTQKGNLLRHIKL [46F_47F_49N_50Q_52G_53H_54D_55F_67L_, Q9UKT9] | -3.06 | -4.05 | -2.94 | -2.8 |
| FQCEVCGACFTQKGNLLRHIKL [46F_47Q_49E_50V_52G_53A_54C_55F_67L_, Q9UKT9] | 0.807 | 2.69 | 2.23 | 3.69 |
| FTCEVCGACFTQKGNLLRHIKL [46F_47T_49E_50V_52G_53A_54C_55F_67L_, Q9UKT9] | 1.37 | 2.52 | 2.51 | 2.66 |
| FYCEVCGACFTQKGNLLRHIKL [46F_47Y_49E_50V_52G_53A_54C_55F_67L_, Q9UKT9] | 3.74 | 3.85 | 3.1 | 1.37 |
| FSCEVCGACFTQKGNLLRHIKL [46F_47S_49E_50V_52G_53A_54C_55F_67L_, Q9UKT9] | 3.26 | 2.28 | 2.54 | 1.34 |
| FLCEVCGACFTQKGNLLRHIKL [46F_47L_49E_50V_52G_53A_54C_55F_67L_, Q9UKT9] | 0.437 | -0.686 | 1.57 | 1.59 |
| FRCEVCGACFTQKGNLLRHIKL [46F_47R_49E_50V_52G_53A_54C_55F_67L_, Q9UKT9] | -0.334 | -0.2 | 1.72 | 1.5 |
| FICEVCGACFTQKGNLLRHIKL [46F_47I_49E_50V_52G_53A_54C_55F_67L_, Q9UKT9] | -0.743 | 2.1 | 2.52 | 2.75 |
| FMCEVCGACFTQKGNLLRHIKL [46F_47M_49E_50V_52G_53A_54C_55F_67L_, Q9UKT9] | -0.094 | 0.00255 | 2.45 | 1.45 |
| FVCEVCGACFTQKGNLLRHIKL [46F_47V_49E_50V_52G_53A_54C_55F_67L_, Q9UKT9] | -0.0594 | 1.78 | 2.4 | 2.7 |
| LGCEICGFPCTQKGNLLRHIKL [46L_47G_49E_50I_52G_53F_54P_55C_67L_, Q9UKT9] | -1.16 | -1.81 | -2.14 | -1.69 |
| FECEICGRNFTQKGNLLRHIKL [46F_47E_49E_50I_52G_53R_54N_55F_67L_, Q9UKT9] | -2.61 | -2.28 | -0.395 | -0.731 |
| LMCEICGFFCTQKGNLLRHIKL [46L_47M_49E_50I_52G_53F_54F_55C_67L_, Q9UKT9] | -0.461 | -0.234 | 1.75 | 0.617 |

| Sequence | log2 fold change of degron read counts [1] | log2 fold change of degron read counts [2] | log2 fold change of degron read counts [3] | log2 fold change of degron read counts (compound: thalidomide) |
| --- | --- | --- | --- | --- |
| FNCEICGHGFTQKGNLLRHIKL [46F_47N_49E_50I_52G_53H_54G_55F_67L_, Q9UKT9] | -2.44 | -2.67 | -3.6 | -2.95 |
| FTCPVCGAQFTQKGNLLRHIKL [46F_47T_49P_50V_52G_53A_54Q_55F_67L_, Q9UKT9] | 0.0342 | 2.63 | 2.78 | 2.72 |
| FKCPICGHLFTQKGNLLRHIKL [46F_47K_49P_50I_52G_53H_54L_55F_67L_, Q9UKT9] | -2.52 | -3 | -3.86 | -2.43 |
| FTCNVCGAGFTQKGNLLRHIKL [46F_47T_49N_50V_52G_53A_54G_55F_67L_, Q9UKT9] | -0.827 | -0.181 | 0.811 | 0.259 |
| LQCEICGFDCTQKGNLLRHIKL [46L_47Q_49E_50I_52G_53F_54D_55C_67L_, Q9UKT9] | -2.82 | -2.45 | -2.23 | -1.2 |
| LTCNQCGFQCTQKGNLLRHIKL [46L_47T_49N_50Q_52G_53F_54Q_55C_67L_, Q9UKT9] | -2.38 | -2.53 | -1.48 | -1.47 |
| FRCDICGAYFTQKGNLLRHIKL [46F_47R_49D_50I_52G_53A_54Y_55F_67L_, Q9UKT9] | -1.87 | -1.92 | -0.0846 | 0.62 |
| FCCDICGACFTQKGNLLRHIKL [46F_47C_49D_50I_52G_53A_54C_55F_67L_, Q9UKT9] | 1.6 | 1.36 | 1.87 | 0.543 |
| FHCDICGACFTQKGNLLRHIKL [46F_47H_49D_50I_52G_53A_54C_55F_67L_, Q9UKT9] | 1.53 | 1.18 | -0.205 | -1.25 |
| FQCDICGACFTQKGNLLRHIKL [46F_47Q_49D_50I_52G_53A_54C_55F_67L_, Q9UKT9] | -0.256 | 2.12 | 1.17 | 3.3 |
| FRCDICGACFTQKGNLLRHIKL [46F_47R_49D_50I_52G_53A_54C_55F_67L_, Q9UKT9] | -1.25 | -1.11 | 1.03 | 0.116 |
| FFCDICGACFTQKGNLLRHIKL [46F_47F_49D_50I_52G_53A_54C_55F_67L_, Q9UKT9] | 3.31 | 3.14 | 1.33 | -1.14 |
| FSCDICGACFTQKGNLLRHIKL [46F_47S_49D_50I_52G_53A_54C_55F_67L_, Q9UKT9] | 1.95 | 1.34 | 1.4 | -0.055 |
| FMCDICGACFTQKGNLLRHIKL [46F_47M_49D_50I_52G_53A_54C_55F_67L_, Q9UKT9] | -1.13 | -0.637 | 1.57 | -0.555 |
| FTCDICGACFTQKGNLLRHIKL [46F_47T_49D_50I_52G_53A_54C_55F_67L_, Q9UKT9] | 1.04 | 1.6 | 1.21 | 0.886 |
| FYCDICGACFTQKGNLLRHIKL [46F_47Y_49D_50I_52G_53A_54C_55F_67L_, Q9UKT9] | 3.33 | 3.42 | 1.9 | -0.704 |
| FWCDICGACFTQKGNLLRHIKL [46F_47W_49D_50I_52G_53A_54C_55F_67L_, Q9UKT9] | 3.31 | 3.65 | 1.33 | -0.4 |
| FACDICGACFTQKGNLLRHIKL [46F_47A_49D_50I_52G_53A_54C_55F_67L_, Q9UKT9] | 2.85 | 0.596 | -0.194 | -1.27 |
| FECDICGACFTQKGNLLRHIKL [46F_47E_49D_50I_52G_53A_54C_55F_67L_, Q9UKT9] | -0.944 | -2.76 | 0.061 | 0.157 |
